The record followed here is PubChem BioAssay (Tox21).

Experiment [1] in a line: A CellTox Green Cytotoxicity Assay to monitor cytotoxicity in HEK293 cells - 24 hour (AID 1224875). Also: nearly all actives have a fitted effect of over 45% in size. The conditions noted are these: CellTox Green fluorescence; series mostly up to 76.8 µM. An outline of the steps:
(§1)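 Cells (HEK293, 600/well) and dye reagent are dispensed together. After 5 h at 37 C, 23 nL compound is pinned in. Plates stay at 37 C for 40 h with fluorescence read at 0h, 8h, 16h, 24h, 32h and 40h.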

A short description of experiment [2]: A CellTox Green Cytotoxicity Assay to monitor cytotoxicity in HepG2 cells - 16 hour (AID 1224876). Also: nearly all actives have a fitted effect of over 45% in size. Conditions: CellTox Green fluorescence; series mostly up to 76.8 µM. An outline of the steps:
(§2)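 Cells and non-lytic dye reagent are dispensed together (600 HepG2 cells/well) and incubated 5 h before DMSO compound transfer. Kinetic fluorescence is then recorded in the same wells during 40 h at 37 C.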

The nature of experiment [3]: qHTS RealTime-Glo MT Cell Viability Assay in HepG2 cells - 32 hour (AID 1224877). Also: nearly all actives have a fitted effect of over 55% in size. The conditions noted are these: RealTime-Glo luminescence; series mostly up to 76.8 µM. An outline of the steps: (§3)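 Viability was tracked continuously by NanoLuc luminescence from prosubstrate reduced by living HepG2 cells, at successive time points over 40 h of compound exposure. Cells with reagent were preincubated 5 h at 37 °C before compound addition.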
Background: In qHTS, concentration-response curves come from the screen itself.

Experiment [4] is described as follows: A CellTox Green Cytotoxicity Assay to monitor cytotoxicity in HepG2 cells - 24 hour (AID 1224878). Also: nearly all actives have a fitted effect of over 45% in size. Conditions: CellTox Green fluorescence; series mostly up to 76.8 µM. An outline of the steps:
as §2

A short description of experiment [5]: A CellTox Green Cytotoxicity Assay to monitor cytotoxicity in HepG2 cells - 40 hour (AID 1224879). Also: nearly all actives have a fitted effect of over 40% in size. Also: potency is read from the fitted curve at half-maximal effect. The conditions noted are these: CellTox Green fluorescence; series mostly up to 76.8 µM. In short, it runs like this:
as §2

Experiment [6] can be described thus: qHTS RealTime-Glo MT Cell Viability Assay in HEK293 cells - 0 hour (AID 1224880). Also: top concentration of the series differs between compounds; nearly all actives have a fitted effect of over 45% in size. Conditions: RealTime-Glo luminescence; series mostly up to 76.8 µM. In short, it runs like this: (§4)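 Real-time viability in HEK293: signal arises when living cells convert a prosubstrate for NanoLuc in the medium, so luminescence tracks viable cell number. Compound (23 nL, DMSO) added 5 h post-seeding; kinetic reads at 0–40 h, 37 C.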

A short description of experiment [7]: A CellTox Green Cytotoxicity Assay to monitor cytotoxicity in HEK293 cells - 32 hour (AID 1224881). Also: nearly all actives have a fitted effect of over 40% in size. Also: potency is read from the fitted curve at half-maximal effect. The conditions noted are these: CellTox Green fluorescence; series mostly up to 76.8 µM. An outline of the steps: as §1
Experiment [8] can be described thus: A CellTox Green Cytotoxicity Assay to monitor cytotoxicity in HepG2 cells - 32 hour (AID 1224883). Also: nearly all actives have a fitted effect of over 50% in size. Conditions: CellTox Green fluorescence; series mostly up to 76.8 µM. An outline of the steps: as §2
Experiment [9] can be described thus: A CellTox Green Cytotoxicity Assay to monitor cytotoxicity in HEK293 cells - 8 hour (AID 1224884). Also: nearly all actives have a fitted effect of over 35% in size. Also: potency is read from the fitted curve at half-maximal effect. The conditions noted are these: CellTox Green fluorescence; series mostly up to 76.8 µM. In short, it runs like this:
as §1

Experiment [10] in a line: qHTS RealTime-Glo MT Cell Viability Assay in HepG2 cells - 16 hour (AID 1224885). Also: nearly all actives have a fitted effect of over 50% in size. The conditions noted are these: RealTime-Glo luminescence; series mostly up to 76.8 µM. In short, it runs like this:
as §3

Experiment [11] in a line: qHTS RealTime-Glo MT Cell Viability Assay in HEK293 cells - 24 hour (AID 1224886). Also: top concentration of the series differs between compounds; nearly all actives have a fitted effect of over 50% in size. Conditions: RealTime-Glo luminescence; series mostly up to 76.8 µM. In short, it runs like this:
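Viability tracked continuously by luminescence as live cells reduce a prosubstrate for NanoLuc; HEK293 cells preincubated 5 h, compound-treated at 37 C, and read at 0, 8, 16, 24, 32 and 40 h.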

The nature of experiment [12]: qHTS RealTime-Glo MT Cell Viability Assay in HEK293 cells - 8 hour (AID 1224887). Also: top concentration of the series differs between compounds; nearly all actives have a fitted effect of over 50% in size. Conditions: RealTime-Glo luminescence; series mostly up to 76.8 µM. An outline of the steps: as §4
Experiment [13] can be described thus: A CellTox Green Cytotoxicity Assay to monitor cytotoxicity in HEK293 cells - 16 hour (AID 1224888). Also: nearly all actives have a fitted effect of over 35% in size. The conditions noted are these: CellTox Green fluorescence; series mostly up to 76.8 µM. In short, it runs like this: as §1
Experiment [14] in a line: A CellTox Green Cytotoxicity Assay to monitor cytotoxicity in HepG2 cells - 8 hour (AID 1224890). Also: nearly all actives have a fitted effect of over 45% in size. The conditions noted are these: CellTox Green fluorescence; series mostly up to 76.8 µM. An outline of the steps: as §2
Experiment [15] in a line: qHTS assay to identify small molecule antagonists of the estrogen receptor alpha (ER-alpha) signaling pathway using the BG1 cell line in the presence of 0.1 nM 17-beta-estradiol - cell viability counter screen (AID 1259241). Also: nearly all actives have a fitted effect of over 40% in size. The conditions noted are these: VM7Luc4E2 (BG1) viability, CellTiter-Fluor protease, 22 h, 0.1 nM estradiol agonist added; series mostly up to 92.4 µM. An outline of the steps: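 In this screen, hormone-deprived VM7Luc4E2 cells were seeded at 4,000 per well, dosed with compound and 0.1 nM estradiol final, and incubated 22 hr at 37C and 5% CO2; fluorogenic live-cell protease signal reported viability.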

Experiment [16] in a line: qHTS assay to identify small molecule antagonists of the androgen receptor (AR) signaling pathway using the MDA cell line in the presence of 0.5 nM R1881 - cell viability counter screen (AID 1259242). Also: nearly all actives have a fitted effect of over 45% in size. Conditions: MDA-kb2 viability, CellTiter-Fluor protease fluorescence, 16 h; series mostly up to 92.4 µM. In short, it runs like this: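 Steps: plate MDA-kb2 cells, rest 5 hr at 37C without CO2; pin in compounds in DMSO; add R1881 to 0.5 nM final; incubate 16 hr; add CellTiter-Fluor, 30 min; read fluorescence.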

Experiment [17] in a line: qHTS RealTime-Glo MT Cell Viability Assay in HEK293 cells - 40 hour (AID 1224874). Also: nearly all actives have a fitted effect of over 50% in size. Conditions: RealTime-Glo luminescence; max response: stronger effect = lower value. In short, it runs like this:
as §4

The nature of experiment [18]: A CellTox Green Cytotoxicity Assay to monitor cytotoxicity in HepG2 cells - 0 hour (AID 1224882). Also: nearly all actives have a fitted effect of over 35% in size. The conditions noted are these: CellTox Green fluorescence; series mostly up to 76.8 µM. An outline of the steps:
as §2

Experiment [19] can be described thus: qHTS RealTime-Glo MT Cell Viability Assay in HepG2 cells - 0 hour (AID 1224889). Also: nearly all actives have a fitted effect of over 50% in size. Conditions: RealTime-Glo luminescence; series mostly up to 76.8 µM. In short, it runs like this:
as §3

For experiment [20], the target named is Androgen receptor (Homo sapiens) (UniProt P10275). Description: qHTS assay to identify small molecule antagonists of the androgen receptor (AR) signaling pathway using the MDA cell line in the presence of 0.5 nM R1881 (AID 1259243). Also: nearly all actives have a fitted effect of over 50% in size. Conditions: MDA-kb2 MMTV-luciferase, R1881 0.5 nM, 16 h; series mostly up to 92.4 µM. In short, it runs like this:
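Stably transfected MDA-kb2 cells express luciferase from an MMTV promoter bearing both AR and GR response elements. Compounds plus 0.5 nM R1881 (final) were incubated 16 hr at 37C without CO2, then luminescence measured.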

Several values for one entry are separate records, joined by “and”; a condition that tells them apart may be missing. Equal values may be shown once. Records with an inconclusive call do not appear. Where a structure was tested more than once in an assay, its records may differ in their call. Activity calls are given as the source filed them. Calls follow the shape of the dose curve; as a rule, active = well fitted curve in the direction sought with a large enough effect in the repeat runs; inconclusive = weak or mixed curves; inactive = no such curve, though single readings can be large; an effect the other way counts as inactive or inconclusive.
% is scaled to controls: 0 for no effect and ±100 for the full control effect.

Sequence of Androgen receptor (Homo sapiens) (P10275 whole entry, looked up): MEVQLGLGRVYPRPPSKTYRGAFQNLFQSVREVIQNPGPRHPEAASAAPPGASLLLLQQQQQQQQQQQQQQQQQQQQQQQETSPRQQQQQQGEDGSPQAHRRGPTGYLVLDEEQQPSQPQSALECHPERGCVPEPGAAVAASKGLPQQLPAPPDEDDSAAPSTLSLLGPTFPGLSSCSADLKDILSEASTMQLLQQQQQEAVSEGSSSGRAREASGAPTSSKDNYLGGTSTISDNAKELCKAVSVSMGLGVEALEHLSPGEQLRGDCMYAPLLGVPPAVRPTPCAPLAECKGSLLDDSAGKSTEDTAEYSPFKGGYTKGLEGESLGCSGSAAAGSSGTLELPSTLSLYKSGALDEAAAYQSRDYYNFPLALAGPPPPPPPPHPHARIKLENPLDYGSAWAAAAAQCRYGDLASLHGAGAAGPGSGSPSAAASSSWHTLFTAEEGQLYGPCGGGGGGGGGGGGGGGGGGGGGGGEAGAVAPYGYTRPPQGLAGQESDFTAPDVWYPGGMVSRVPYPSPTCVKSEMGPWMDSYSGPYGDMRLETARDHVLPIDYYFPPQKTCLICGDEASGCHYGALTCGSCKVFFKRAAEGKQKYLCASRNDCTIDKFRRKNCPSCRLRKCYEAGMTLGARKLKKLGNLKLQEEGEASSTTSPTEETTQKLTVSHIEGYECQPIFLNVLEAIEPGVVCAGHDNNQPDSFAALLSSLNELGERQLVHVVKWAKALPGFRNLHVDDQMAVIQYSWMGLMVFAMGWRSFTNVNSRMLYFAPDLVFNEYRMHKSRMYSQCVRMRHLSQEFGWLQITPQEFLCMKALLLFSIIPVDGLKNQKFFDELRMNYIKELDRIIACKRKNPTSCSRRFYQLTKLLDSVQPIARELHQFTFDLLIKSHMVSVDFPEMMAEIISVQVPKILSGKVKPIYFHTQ

As to `Cn1cc(-c2ccccc2)c(=O)c(-c2cccc(C(F)(F)F)c2)c1`, the Potency entry in experiment [1], in experiment [2], in [4], in [5], in experiment [7] and in [8] was “inactive” throughout. Besides, the Potency result in experiment [9], in [11], in experiment [13], in experiment [14] and in experiment [15] was “inactive” throughout. Further, the compound was called inactive in experiment [3], in [6], in [10], in [12] and in experiment [16].

Turning to `C=CC(N)=O`, in experiment [17], the max response was 0.5% (inactive) and -10.4% (inactive). Also, the Potency result in [1], in experiment [4], in experiment [5], in experiment [7], in [18] and in [8] was “inactive” in each case. Moreover, the Potency entry in experiment [9], in experiment [11], in experiment [13], in [14] and in experiment [15] was “inactive” each time. In addition, the call in experiment [3], in experiment [6], in experiment [10], in experiment [12], in experiment [19] and in [16] was inactive.

For `COCCl`, in experiment [17], the max response was -4.66% (inactive) and 2.93% (inactive). For the same compound, the Potency result in experiment [1], in experiment [4], in experiment [5], in [7], in experiment [8] and in experiment [11] was “inactive” each time. In addition, the Potency result in experiment [13], in experiment [14], in [15] and in experiment [20] was “inactive” in each case. Also, the compound was called inactive in experiment [3], in [6], in experiment [10], in experiment [12], in [19] and in [16]. Further, the Potency in [9] was 22.7 µM (active) and inactive.

As for `O=[N+]([O-])c1ccc(Oc2ccc(Cl)cc2Cl)cc1`, the Potency result in [1], in experiment [2], in experiment [4], in experiment [5], in experiment [7] and in experiment [8] was “inactive” each time. Also, the Potency entry in experiment [9], in experiment [13], in experiment [14] and in experiment [15] was “inactive” in each case. Besides, the outcome in experiment [3], in experiment [6], in experiment [10], in [19] and in experiment [16] was inactive.

Take `CCCN(CCC)c1c([N+](=O)[O-])cc(C(F)(F)F)cc1[N+](=O)[O-]`: the max response in experiment [17] was -12.8% (inactive) and 1.59% (inactive). For the same compound, the Potency entry in experiment [2], in experiment [4], in [5], in experiment [18], in experiment [8] and in experiment [11] was “inactive” in each case. The Potency entry in experiment [13], in experiment [14], in experiment [15] and in experiment [20] was “inactive” each time. The call in experiment [3], in experiment [6], in [10], in [19] and in experiment [16] was inactive. For the same compound, the Potency is 1.55 µM (active) and inactive in experiment [7]; 1.23 µM (active) and inactive in [9].

`c1ccc2c(c1)Oc1ccccc1O2`: in experiment [17], the max response is 4.43% (inactive) and 0.097% (inactive). Further, the Potency result in [1], in experiment [4], in experiment [7], in experiment [8], in [9] and in [11] was “inactive” each time. Besides, the Potency result in experiment [13], in experiment [14] and in [15] was “inactive” each time. For the same compound, the result in experiment [3], in experiment [6], in experiment [10], in [12], in experiment [19] and in [16] was inactive. For the same compound, the Potency in experiment [5] is 30.5 µM (active) and inactive.

In the case of `Nc1ccccc1C(=O)O`, in experiment [17], the max response was 10.4% (inactive) and 8.34% (inactive). Besides, the Potency result in experiment [1], in experiment [4], in experiment [5], in [7], in experiment [8] and in experiment [9] was “inactive” throughout. In addition, the Potency entry in experiment [11], in experiment [13], in experiment [14] and in experiment [15] was “inactive” throughout. The compound was called inactive in experiment [3], in experiment [6], in [10], in experiment [12] and in experiment [19].
